Measurements from PubChem BioAssay.
The source made the active and inactive calls.

Tests used:
[1] = test system: Plasmodium falciparum Sir2 (PF13_0152, Sir2A); assay: pfSir2 binders on small-molecule microarrays, primary screen, biochemical, small-molecule microarray, 635 nm fluorescence (AID 1098); conditions: small-molecule microarray binding, fluorescence 635 nm; higher = more signal;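 also: score merges spot fluorescence intensity with its signal-to-noise ratio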
[2] = small-molecule microarray binders of probe aDKK1, primary screen, biochemical, biotinylated probe, 635/667 nm fluorescence (AID 1099); conditions: higher = more signal;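 also: score merges 667nm spot fluorescence with signal to noise across triplicate slides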
[3] = small-molecule microarray binders of probe aCHRDL2, primary screen, biochemical, biotinylated probe, 635/667 nm fluorescence (AID 1100); conditions: higher = more signal
[4] = splicing luciferase reporter signal modulators, primary screen, spliceosome inhibition project, cell-based, HEK293, splice +/- reporter (AID 1101); conditions: luminescence, 24 h, higher = more signal, called active from +8 up or from −8 down;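 also: HEK293 cells carrying a splicing-competent luciferase reporter gene; test concentration not given here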
[5] = molecular target: Fibroblast growth factor 10 (Homo sapiens) (UniProt O15520); assay: FGF10 binders on small-molecule microarrays, primary screen, biochemical, small-molecule microarray, 635 nm fluorescence (AID 1102); conditions: FGF10 binding, fluorescence 635 nm, higher = more signal
[6] = test system: glycogen synthase kinase-3 (GSK3A per assay name; protocol says GSK3B); assay: GSK3 binders on small-molecule microarrays, primary screen, biochemical, small-molecule microarray, 635 nm fluorescence, GSK3A (AID 1103); conditions: small-molecule microarray binding, fluorescence 635 nm; higher = more signal; also: the record names both GSK3A and GSK3B
[7] = molecular target: Epidermal growth factor receptor (Homo sapiens) (UniProt P00533); assay: EGFR binders on small-molecule microarrays, primary screen, biochemical, small-molecule microarray, 635 nm fluorescence (AID 1104); conditions: EGFR binding, higher = more signal;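 also: score merges 667 nm emission intensity with spot signal to noise over triplicate slides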
[8] = molecular target: Follistatin-related protein 3 (Homo sapiens) (UniProt O95633); assay: FSTL3 binders on small-molecule microarrays, primary screen, biochemical, small-molecule microarray, 635 nm fluorescence (AID 1105); conditions: FSTL3 binding, higher = more signal;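 also: score merges emission near 667 nm and signal to noise per printed spot across three slides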
[9] = molecular target: Dickkopf-related protein 1 (Homo sapiens) (UniProt O94907); assay: DKK1 binders on small-molecule microarrays, primary screen, biochemical, small-molecule microarray, 635 nm fluorescence scan (AID 1106); conditions: DKK1 binding, higher = more signal;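 also: score merges emission near 667 nm with signal to noise over three replicate slides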
[10] = test system: Inhibin beta A chain (activin A); assay: INHBA (activin A) binders on microarrays, primary screen, biochemical, small-molecule microarray, 635 nm fluorescence scan (AID 1107); conditions: small-molecule microarray binding, higher = more signal;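 also: mouse activin A protein probed at 4.33 µg/mL on printed slides; score merges bound-protein fluorescence near 667 nm with spot signal-to-noise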
[11] = test system: Human papillomavirus type 1a protein E7 (residues 44-93); assay: HPV1a E7 fragment binders on microarrays, primary screen, biochemical, small-molecule microarray, residues 44-93, 635 nm fluorescence (AID 1108); conditions: small-molecule microarray binding, fluorescence 635 nm; higher = more signal;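 also: E7 fragment applied at 1 µg/mL in TBST for 1 h at 4 C; score combines spot fluorescence with its signal to noise ratio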
[12] = modulators of HCV replicon luciferase signal, primary screen, HCV replication inhibitor project, Huh7 cells, luciferase reporter (AID 1109); conditions: 48 h, higher = more signal;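 also: huh7 hepatoma cells harbouring a luciferase neomycin HCV replicon reporter; luciferase luminescence as measure of HCV replicon replication; test concentration not given here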
[13] = molecular target: Left-right determination factor 2 (Homo sapiens) (UniProt O00292); assay: LEFTY2 binders on small-molecule microarrays, primary screen, biochemical, small-molecule microarray, 635 nm fluorescence scan (AID 1110); conditions: LEFTY2 binding, higher = more signal
[14] = molecular target: Calmodulin-1 (Homo sapiens) (UniProt P0DP23); assay: CALM1 binders on microarrays, EGTA buffer, profiling panel, biochemical, small-molecule microarray, Cy5-labelled CALM1 (AID 1111); conditions: Cy5-CALM1 binding fluorescence, higher = more signal;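 also: labelled calmodulin applied in Tris saline Tween buffer holding calcium plus EGTA and DTT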
[15] = molecular target: Calmodulin-1 (Homo sapiens) (UniProt P0DP23); assay: calcium-bound CALM1 binders on microarrays, profiling panel, artefact control for SMM control-protein annotation, biochemical, small-molecule microarray, Cy5-labelled CALM1, plus calcium (AID 1112); conditions: Cy5-CALM1 binding fluorescence, higher = more signal;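 also: score merges spot fluorescence with signal to noise from triplicate slides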
[16] = small-molecule microarray binders of probe aWnt5a, primary screen, biochemical, biotinylated probe, 635/667 nm fluorescence (AID 1113); conditions: higher = more signal;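 also: score merges 667 nm fluorescence intensity with signal-to-noise per printed feature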
[17] = small-molecule microarray binders of probe aShh, primary screen, biochemical, biotinylated probe, 635/667 nm fluorescence (AID 1114); conditions: higher = more signal;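 also: probe is biotin-labelled aShh protein from a stem cell growth factor screen; measures binding of labelled protein to compounds printed on the slide; score merges feature fluorescence at 667 nm with signal-to-noise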
[18] = small-molecule microarray binders of probe aNog, primary screen, biochemical, biotinylated probe, 635/667 nm fluorescence (AID 1115); conditions: higher = more signal;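 also: probe is biotinylated aNog protein used at 0.15 µg/mL for 1 h at 4 C; z-score combines 667 nm fluorescence of each spot with its signal to noise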
[19] = molecular target: Torsin-1A-interacting protein 1 (Homo sapiens) (UniProt Q5JTV8); assay: LAP1 binders from COS7 cell lysate, primary screen, small-molecule microarray, 635/667 nm fluorescence (AID 1116); conditions: COS7-hLAP1 lysate binding, 635 nm fluorescence, higher = more signal
[20] = molecular target: Alpha-bungarotoxin (Bungarus multicinctus) (UniProt P60615); assay: alpha-bungarotoxin binders on microarray, profiling panel, artefact control for SMM control protein annotation, biochemical, small-molecule microarray, Alexa647 label, 635/667 nm fluorescence (AID 1117); conditions: alpha-BTX-A647 binding fluorescence, higher = more signal
Alpha-bungarotoxin (Bungarus multicinctus), sequence (P60615 whole entry, looked up): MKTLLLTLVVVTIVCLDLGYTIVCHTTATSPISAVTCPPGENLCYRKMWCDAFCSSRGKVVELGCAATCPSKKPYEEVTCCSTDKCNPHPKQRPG

Dickkopf-related protein 1 (Homo sapiens), sequence (O94907 whole entry, looked up): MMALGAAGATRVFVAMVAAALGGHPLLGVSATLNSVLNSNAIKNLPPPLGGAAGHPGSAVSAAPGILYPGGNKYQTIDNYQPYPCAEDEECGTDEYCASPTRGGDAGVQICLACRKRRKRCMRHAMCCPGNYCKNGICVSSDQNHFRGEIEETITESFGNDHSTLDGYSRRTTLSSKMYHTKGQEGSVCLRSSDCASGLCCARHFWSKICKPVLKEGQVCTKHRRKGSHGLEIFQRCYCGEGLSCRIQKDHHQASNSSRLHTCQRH
Torsin-1A-interacting protein 1 (Homo sapiens), sequence (Q5JTV8 whole entry, looked up): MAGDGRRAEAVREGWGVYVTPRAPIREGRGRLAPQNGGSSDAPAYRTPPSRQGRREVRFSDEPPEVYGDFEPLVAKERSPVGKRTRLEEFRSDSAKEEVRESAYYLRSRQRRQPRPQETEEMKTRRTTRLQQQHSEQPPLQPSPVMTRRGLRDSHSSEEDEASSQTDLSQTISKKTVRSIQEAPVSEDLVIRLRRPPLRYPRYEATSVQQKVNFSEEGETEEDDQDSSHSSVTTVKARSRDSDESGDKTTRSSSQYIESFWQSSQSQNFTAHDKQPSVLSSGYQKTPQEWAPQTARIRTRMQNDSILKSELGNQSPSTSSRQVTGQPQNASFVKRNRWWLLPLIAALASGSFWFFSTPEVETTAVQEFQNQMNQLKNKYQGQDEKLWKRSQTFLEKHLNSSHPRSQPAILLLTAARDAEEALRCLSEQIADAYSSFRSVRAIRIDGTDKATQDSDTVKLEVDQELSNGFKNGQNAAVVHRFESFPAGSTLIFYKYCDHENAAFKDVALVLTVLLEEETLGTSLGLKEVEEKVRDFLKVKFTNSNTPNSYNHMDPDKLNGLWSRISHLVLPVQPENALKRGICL
Fibroblast growth factor 10 (Homo sapiens), sequence (O15520 whole entry, looked up): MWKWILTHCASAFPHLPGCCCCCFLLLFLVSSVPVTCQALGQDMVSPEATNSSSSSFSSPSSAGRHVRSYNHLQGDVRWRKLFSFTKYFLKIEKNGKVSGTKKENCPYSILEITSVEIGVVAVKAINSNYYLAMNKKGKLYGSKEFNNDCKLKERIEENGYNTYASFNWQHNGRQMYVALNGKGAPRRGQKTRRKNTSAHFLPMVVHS
Epidermal growth factor receptor (Homo sapiens), sequence (P00533 whole entry, looked up): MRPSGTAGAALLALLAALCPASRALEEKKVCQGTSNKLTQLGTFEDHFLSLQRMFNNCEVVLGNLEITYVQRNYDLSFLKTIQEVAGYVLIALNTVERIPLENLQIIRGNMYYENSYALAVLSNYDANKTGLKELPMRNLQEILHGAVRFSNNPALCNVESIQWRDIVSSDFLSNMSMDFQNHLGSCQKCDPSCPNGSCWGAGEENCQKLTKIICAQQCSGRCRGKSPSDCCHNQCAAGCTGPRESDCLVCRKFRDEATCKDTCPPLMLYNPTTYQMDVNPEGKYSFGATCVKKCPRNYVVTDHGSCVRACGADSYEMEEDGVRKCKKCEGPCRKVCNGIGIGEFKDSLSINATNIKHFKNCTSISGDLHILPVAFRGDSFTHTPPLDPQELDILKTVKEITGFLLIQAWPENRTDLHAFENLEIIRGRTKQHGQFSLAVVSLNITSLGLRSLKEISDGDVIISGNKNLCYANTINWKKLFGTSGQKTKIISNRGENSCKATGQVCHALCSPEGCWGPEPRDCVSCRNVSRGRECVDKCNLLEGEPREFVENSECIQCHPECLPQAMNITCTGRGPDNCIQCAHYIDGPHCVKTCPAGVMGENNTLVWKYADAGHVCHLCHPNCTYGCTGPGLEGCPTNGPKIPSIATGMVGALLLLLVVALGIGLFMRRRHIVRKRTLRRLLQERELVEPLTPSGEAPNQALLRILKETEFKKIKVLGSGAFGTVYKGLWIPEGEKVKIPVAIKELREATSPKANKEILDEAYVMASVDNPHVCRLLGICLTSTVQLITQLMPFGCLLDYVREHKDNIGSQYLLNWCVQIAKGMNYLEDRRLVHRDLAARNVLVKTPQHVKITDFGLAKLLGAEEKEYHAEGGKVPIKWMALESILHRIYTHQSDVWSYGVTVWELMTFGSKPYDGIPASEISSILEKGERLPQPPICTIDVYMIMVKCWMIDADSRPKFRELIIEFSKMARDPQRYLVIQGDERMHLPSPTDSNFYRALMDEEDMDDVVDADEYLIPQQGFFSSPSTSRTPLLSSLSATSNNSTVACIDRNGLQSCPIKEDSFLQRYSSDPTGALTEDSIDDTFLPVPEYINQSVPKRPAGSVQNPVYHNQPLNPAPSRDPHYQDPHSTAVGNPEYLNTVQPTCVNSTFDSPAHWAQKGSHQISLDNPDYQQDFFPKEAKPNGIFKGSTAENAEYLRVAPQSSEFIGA
Follistatin-related protein 3 (Homo sapiens), sequence (O95633 whole entry, looked up): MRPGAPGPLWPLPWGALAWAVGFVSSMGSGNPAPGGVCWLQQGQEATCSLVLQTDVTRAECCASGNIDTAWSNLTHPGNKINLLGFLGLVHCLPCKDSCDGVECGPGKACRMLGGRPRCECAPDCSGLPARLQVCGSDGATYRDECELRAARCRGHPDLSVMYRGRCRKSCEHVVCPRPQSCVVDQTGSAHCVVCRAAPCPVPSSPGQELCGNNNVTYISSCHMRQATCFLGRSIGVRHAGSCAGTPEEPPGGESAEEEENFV
Left-right determination factor 2 (Homo sapiens), sequence (O00292 whole entry, looked up): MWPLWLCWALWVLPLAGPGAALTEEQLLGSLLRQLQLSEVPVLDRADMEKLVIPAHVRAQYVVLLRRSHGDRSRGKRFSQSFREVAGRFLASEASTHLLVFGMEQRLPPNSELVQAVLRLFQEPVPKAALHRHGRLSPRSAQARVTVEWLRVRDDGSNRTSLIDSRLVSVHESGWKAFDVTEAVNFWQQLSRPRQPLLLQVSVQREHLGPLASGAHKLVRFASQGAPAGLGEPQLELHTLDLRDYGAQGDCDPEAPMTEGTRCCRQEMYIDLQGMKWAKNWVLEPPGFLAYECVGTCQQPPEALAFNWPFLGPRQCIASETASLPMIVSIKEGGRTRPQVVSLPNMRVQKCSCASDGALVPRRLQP

| SMILES | composite z-score [1] | composite z-score [2] | composite z-score [3] | z-score [4] | composite z-score [5] | composite z-score [6] | composite z-score [7] | composite z-score [8] | composite z-score [9] | composite z-score [10] | composite z-score [11] | z-score [12] | composite z-score [13] | composite z-score [14] | composite z-score [15] | composite z-score [16] | composite z-score [17] | composite z-score [18] | composite z-score [19] | composite z-score [20] |
| --- | --- | --- | --- | --- | --- | --- | --- | --- | --- | --- | --- | --- | --- | --- | --- | --- | --- | --- | --- | --- |
| Cc1ccc(S[C@]2(C(=O)NCC(C)C)CC(=O)N(C3Cc4ccccc4C3)[C@@H]2c2ccc(CO)cc2I)cc1 | 1.35 | -0.126 | -0.0156 | -0.968 (inactive) | -0.767 | -0.61 | -0.821 | 0.594 | -1.02 | 0.847 | -0.117 | -1.33 | -1.2 | -0.257 | 0.27 | -0.125 | -0.368 | 0.0862 | 0.273 | -0.324 |
| CC(C)c1ccc(NN2C(C(O)Cc3ccccc3)C=CC3C(=O)N(c4ccccc4)C(=O)C32)cc1 (stereo not given) | 0.587 | 0.655 | 0.811 | -0.469 (inactive) | 0.932 | 1.04 | 0.399 | 1.26 | 0.241 | -0.323 | 1.33 | 0.843 | 0.126 | 2.05 | 0.744 | -0.0819 | 0.23 | 1.53 | 0.98 | 1.06 |
| CN1C(=O)C2C=CC(C(O)c3ccc(F)cc3)N(NC(=O)OC(C)(C)C)C2C1=O (stereo not given) | 0.578 | -0.066 | 0.535 | 1.15 (inactive) | 0.45 | 0.336 | -0.196 | 0.15 | -0.767 | 0.471 | 1.36 | -0.428 | -0.205 | 0.989 | 0.469 | -0.109 | 0.265 | 1.12 | -0.102 | 0.613 |
| COCCOC(=O)N1C(=O)[C@@]2(c3cc(C#Cc4ccc(OC)cc4)ccc31)[C@H](C(=O)NC[C@H](O)c1ccccc1)[C@H]1C(=O)O[C@H](c3ccccc3)[C@H](c3ccccc3)N1[C@@H]2c1ccc(OCCO)cc1 | 1.02 | -0.0284 | 0.236 | -1.31 (inactive) | 1.36 | 1.3 | 0.384 | 0.863 | 0.324 | 0.269 | 1.42 | -1.52 | 0.46 | 1.16 | -0.0063 | 0.0031 | 0.0469 | 0.371 | 1.14 | 1.53 |
| C=C(C(=O)CC[C@H](OC(=O)c1ccccc1-c1ccccc1C(=O)O)c1ccccc1OCCO)C(C)C | 1.01 | -0.175 | -0.459 | -0.456 (inactive) | 0.238 | 0.304 | -0.388 | 0.176 | 0.273 | 1.16 | 0.649 | -1.59 | 0.346 | -0.246 | -0.4 | -0.0573 | 0.108 | 0.0718 | 1.31 | 1.26 |
| Cc1ccc(F)cc1S(=O)(=O)N[C@@H]1CCN(Cc2cccc3[nH]ccc23)C1 | 0.245 | -0.374 | -0.518 | -0.44 (inactive) | 0.67 | 0.67 | 0.719 | 1.36 | 0.236 | 0.741 | -0.0347 | -1.57 | 0.682 | -0.517 | -1.03 | -0.0685 | -0.153 | -0.492 | 0.852 | 0.111 |
| [N-]=[N+]=NCc1ccccc1[C@@H]1OC(c2ccc(OCCCO)cc2)=N[C@]1(Cc1ccccc1)C(=O)NCCN1CCOCC1 | 1.03 | 0.657 | 0.58 | 0.0496 (inactive) | 0.868 | 0.616 | -0.102 | 0.567 | -0.383 | 0.798 | 1.42 | -2.37 | 0.133 | 1.2 | 0.558 | 0.0825 | 0.1 | 0.684 | 0.946 | 0.63 |
| COc1cc(NN2C(C(O)c3ccccc3)C=CC3C(=O)N(C)C(=O)C32)cc(OC)c1OC (stereo not given) | 0.618 | 0.195 | 0.8 | -0.676 (inactive) | 0.422 | 0.843 | 0.187 | 0.362 | -0.186 | 0.784 | 1.35 | -0.928 | 0.222 | 0.533 | -0.171 | 0.0437 | 0.151 | 0.521 | 0.891 | 0.544 |
| C=CCNC(=O)[C@H]1[C@@H]2C(=O)O[C@@H](c3ccccc3)[C@@H](c3ccccc3)N2[C@@H](c2ccc(OCCO)cc2)[C@]12C(=O)N(C(=O)OCCOC)c1ccc(C#Cc3ccc(OC)cc3)cc12 | 1.28 | 0.195 | -0.0801 | -0.957 (inactive) | 0.866 | 1.28 | 0.639 | 0.749 | 0.189 | 0.768 | 1.4 | -2.54 | 0.631 | 0.512 | 0.14 | -0.0445 | 0.0976 | 0.447 | -0.0927 | 1.49 |
| O=C(CS)NCCCCCNC(=O)[C@@H]1C[C@@H]2C(=O)N[C@@H](Cc3ccccc3)C(=O)N2[C@@H]1c1cccc(OCCO)c1 | 1.74 | 0.0021 | 0.0402 | -0.345 (inactive) | 1.17 | 1.32 | 0.526 | 0.988 | 1.25 | -0.678 | 1.41 | 0.266 | 0.705 | 1.94 | -0.0675 | -0.302 | -0.482 | -0.458 | 1.08 | 1.54 |
| [N-]=[N+]=Nc1ccccc1C[C@@]1(C(=O)O)N=C(c2ccc(OCCCO)cc2)O[C@@H]1c1ccccc1N=[N+]=[N-] | 1.46 | 1.16 | 1.32 | -0.469 (inactive) | 0.285 | 1.11 | -0.383 | 0.626 | -0.435 | 1.29 | 1.26 | -1.26 | 0.0656 | 2.45 | 1.12 | -0.034 | 0.108 | 1.27 | 1.79 | 1.32 |
